Assay outcomes as filed in PubChem.
FH mod: Identification of activators of human fumarate hydratase by quantitative high-throughput screening. Fumarate hydratase, mitochondrial (Homo sapiens), P07954. FH coupled MDH/diaphorase resazurin fluorescence, 15 min. Potency, µM (highest dose often 79.9 µM), for the others: top-dose activity change, negative = inhibition, most hits filed as inhibitors. 54,000 tested, 0.22% active; note: potency is the fitted concentration of half-maximal effect; % is set by controls: 0 for no effect and ±100 for the full control effect; the screen sought activators but most active calls are inhibition curves; nearly all actives have a fitted effect of over 45% in size
GPR32 ag: activates human resolvin D1 receptor GPR32; O75388; AID 1346428; 48,000 tested, 2.5% active; activation, % at 76.9 µM; CHO-K1 GPR32 beta-arrestin PathHunter luminescence, 90 min; zero percent set by DMSO-only wells;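 active = activation of at least 60% and not above a set upper limit, about 1 call in 100 departs from these limits; inconclusive = activation of 40% to 60%, or above that upper limit; inactive = activation under 40%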; note: 0% is about no effect
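Step 1: seed CHO-K1 GPR32 beta-arrestin cells, 2,500/well, overnight at 37 °C. Step 2: add compounds, 90 min at 37 °C. Step 3: detection reagent, 1 h ambient, then luminescence.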
HTT-AS act: activates huntingtin-antisense promoter activity; Potency, µM (doses to about 57.5 µM), inactives show top-dose activity change, positive = activation, most hits filed as activators; HEK293 HTT-AS promoter firefly luciferase reporter, 24 h; response scale: percent change from vehicle, -100% = no light; 48,000 tested, 0.24% active; note: potency is the fitted concentration of half-maximal effect; nearly all actives have a fitted effect of over 55% in size
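Quantitative HTS used concentration series of up to 57.5 uM final on HEK293 luciferase reporter cells, 24 h at 37 degrees C. Readout was Dual-Glo firefly luminescence.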
GALC G270D up: raises human GALC G270D mutant activity in cells; 145M-Twi-hGALC-G270D cells (Twitcher mouse brain line with human GALC G270D), HMU-beta-Gal fluorescence, 48 h; Potency, µM (doses to about 57.5 µM), actives largely listed as activators; 45,000 tested, 0.1% active; AID 1159614; note: potency is the fitted concentration of half-maximal effect; 0% is about no effect; nearly all actives have a fitted effect of over 65% in size
Target sequence (P54803 whole entry G286D): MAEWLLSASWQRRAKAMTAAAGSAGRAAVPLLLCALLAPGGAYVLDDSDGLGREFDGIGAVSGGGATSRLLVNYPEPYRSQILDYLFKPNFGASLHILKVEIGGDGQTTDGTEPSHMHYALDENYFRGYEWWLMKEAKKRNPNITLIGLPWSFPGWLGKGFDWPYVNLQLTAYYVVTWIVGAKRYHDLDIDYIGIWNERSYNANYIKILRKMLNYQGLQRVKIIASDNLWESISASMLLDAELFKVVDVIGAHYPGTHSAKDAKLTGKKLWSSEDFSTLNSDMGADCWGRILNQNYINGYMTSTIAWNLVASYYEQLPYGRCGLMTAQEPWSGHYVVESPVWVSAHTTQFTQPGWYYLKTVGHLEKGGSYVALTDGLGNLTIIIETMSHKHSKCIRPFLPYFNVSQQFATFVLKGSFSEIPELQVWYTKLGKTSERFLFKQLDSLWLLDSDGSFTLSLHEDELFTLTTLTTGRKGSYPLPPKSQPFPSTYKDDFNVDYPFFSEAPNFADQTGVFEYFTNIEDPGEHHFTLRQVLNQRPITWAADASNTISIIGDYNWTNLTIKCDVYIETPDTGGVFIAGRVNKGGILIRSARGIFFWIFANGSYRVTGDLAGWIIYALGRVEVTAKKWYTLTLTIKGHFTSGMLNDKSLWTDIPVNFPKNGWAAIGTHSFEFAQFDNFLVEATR
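Live 145M-Twi cells (Twitcher mouse brain-derived, GALC-null) stably expressing human GALC-G270D, with a wild-type GALC line, were compound-treated. Residual GALC activity was then read as fluorescence from 0.1 mM final HMU-β-gal at pH 5.2; higher signal means activation.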
B2AR arrestin ag: agonists recruiting beta-arrestin to human beta2-adrenergic receptor. P07550. HTLA Tango cells, beta-arrestin recruitment, luciferase luminescence, 18 h. Potency, µM (doses to about 46.1 µM), usual class: activators. 44,000 tested, under 10 active. AID 1347077;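 note: potency is the fitted concentration of half-maximal effect; 0% = DMSO and full agonism = EC100 isoproterenol or metaproterenol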
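Ligand-induced beta-arrestin recruitment to recombinant beta2-AR is measured via a tTA-driven luciferase reporter in Tango cells after 18 hr compound exposure at 37 degrees C. Concentrations span up to 46 microM.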
HTT promoter inh: HTT promoter inhibition; HEK293 HTT promoter firefly luciferase reporter, 24 h; 48,000 tested, 0.93% active; Potency, µM (doses to about 57.5 µM), for the others: at the highest dose activity change, negative = inhibition, usual class: inhibitors; AID 1508623; note: potency is the fitted concentration of half-maximal effect; nearly all actives have a fitted effect of over 50% in size
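HEK293 cells carrying firefly luciferase reporters were seeded at 2,500 per well in Opti-MEM and cultured for 24 h. They were then treated with compounds at up to 57.5 uM final for 24 h at 37 degrees C before Dual-Glo luminescence readout.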
Active calls of the source: *; i = inactive; ? = inconclusive; · = not tested or not shown; [ ] = dose if it differs, or a comment. An excerpt weighted towards active compounds, which were near 3.7% of everything screened. Unless noted, calls come from the whole dose curve; as a rule, active = well fitted curve in the direction sought with a large enough effect; inconclusive = small, poorly fitted or top-dose-only effect, or another doubt; inactive = no such curve, though single readings can be large; an effect the other way counts as inactive or inconclusive.

SMILES	FH mod	GPR32 ag	HTT-AS act	GALC G270D up	B2AR arrestin ag	HTT promoter inh
N#Cc1c(-n2ncnc2-c2ccc(F)cc2)sc2c1CCCCC2	-15%	69*	-62%	i	i	?
Cc1cccc(N(C)C(CNS(=O)(=O)c2ccccc2)c2ccccc2)c1 (stereo unspecified)	-23%	-3	-31%	i	i	?
CCc1ccc(NS(=O)(=O)c2ccc(NC(=O)N3CCCC3)cc2)cc1	-3%	69*	-3%	i	i	-28%
Cc1ccc(-c2nc3scc(CCNS(=O)(=O)c4ccc(Oc5ccccc5)cc4)n3n2)cc1	-2%	-5	-84%	i	i	20µM*
Cc1ccc(Cn2c(C)c(CNCC(C)c3ccccc3)c(C(=O)O)c2C)cc1 (stereo unspecified)	3%	75*	-20%	i	i	-26%
Cc1ccc(NC(=O)CN2C(=O)COc3ccc(S(=O)(=O)N4CCCCC4)cc32)cc1Cl	-9%	-30	-21%	i	i	-15%
O=C(Nc1nonc1-c1ccc(Br)cc1)c1ccco1	8%	71*	-20%	i	i	?
Cc1cccc(OCC(=O)Nc2nc3c(s2)CC(C(C)(C)C)CC3)c1C (stereo unspecified)	-21%	0	-8%	i	i	-6%
Cc1ccc(CCNC(=O)c2c[nH]c3ccc(S(=O)(=O)Nc4cccc(C(F)(F)F)c4)cc3c2=O)cc1	-15%	-15	-43%	i	i	16µM*
COc1ccc(NC(=O)CSc2nc(-c3ccco3)cc(C(F)(F)F)n2)c(OC)c1	1%	-8	-7%	i	i	1%
CCN(c1ccccc1)S(=O)(=O)c1ccc2[nH]cc(C(=O)NCc3ccc(C)cc3)c(=O)c2c1	-1%	63*	1%	i	i	0%
Cc1ccc(C(=O)/C=C/c2ccccc2)s1	-19%	·	·	·	·	·
CCn1c(=O)cc(OCC(=O)Nc2cc(OC)c(OC)c(OC)c2)c2ccccc21	-9%	90*	-14%	i	i	9%
Cc1ccc(-c2nc3scc(CCNS(=O)(=O)c4ccc(F)c(C)c4)n3n2)cc1	-13%	20	-26%	i	i	-26%
C=C1CCC2(OC1)OC1CC3C4CC=C5CC(O)CC(O[C@@H]6OC[C@H](OC(=O)C(O)C(C)CC)[C@H](O)[C@H]6O[C@@H]6O[C@@H](C)[C@H](O)[C@@H](O)[C@H]6O)C5(C)C4CCC3(C)C1C2C (stereo partly specified)	5%[20.6 µM]	·	·	·	·	·
COC12CC3C(C(C)C1=CC(=O)O2)C(O)C(OC(C)=O)C1C(C)(C)C(OC(C)=O)CCC31C (stereo unspecified)	6%[53.3 µM]	·	·	·	·	·
CC1(C)CCC2(C(=O)OC3OC(CO)C(O)C(O)C3O)CCC3(C)C(=CCC4C5(C)CCC(OC6OC(C(=O)O)C(OC7OC(CO)C(O)C(O)C7O)C(OC7OC(CO)C(O)C(O)C7O)C6O)C(C)(C)C5CCC43C)C2C1 (stereo unspecified)	2%[20.6 µM]	·	·	·	·	·
CCc1ccc(NC(=O)CN2C(=O)CCSc3ccccc32)cc1	2%	63*	-19%	i	i	-20%
COc1cc(CC2COC(c3ccc(OC4OC(CO)C(O)C(O)C4O)c(OC)c3)C2CO)ccc1O (stereo unspecified)	-1%[53.3 µM]	·	·	·	·	·
CNCc1ccc(-c2cc(-c3nc(-c4ccc(S(=O)(=O)C(C)C)cc4)cnc3N)on2)cc1	3%	·	·	·	·	·
CCn1c(=O)cc(OCC(=O)N2CCN(c3ccc(OC)cc3)CC2)c2ccccc21	-13%	81*	-17%	i	i	-15%
CNC(=O)c1cc(Oc2ccc(NC(=O)Nc3ccc(Cl)c(C(F)(F)F)c3)cc2)ccn1	-19%	92*	-78%	i	·	?
C/C=C(\C)[C@@H]1C(C)=C[C@@H]2[C@H]([C@@H]1/C=C/C=C/C(=O)O)[C@@H](C)CC[C@@H]2O	8%[53.3 µM]	·	·	·	·	·
CC(=O)N1CCc2cc(S(=O)(=O)NC(Cc3ccccc3)C(=O)Nc3cc(C)cc(C)c3)ccc21 (stereo unspecified)	-9%	-13	-2%	i	i	-23%
Cc1ccc(-n2c(C)cc(/C=C(\C#N)C(=O)Nc3ccc(C)c(C)c3)c2C)cc1	-8%	12	-9%	i	i	-6%
SMILES	FH mod	GPR32 ag	HTT-AS act	GALC G270D up	B2AR arrestin ag	HTT promoter inh
Cc1cccc(C(=O)Nc2ccc(-c3nc4cc(C(C)C)ccc4o3)cc2)c1	-7%	19	0%	i	i	?
CCNc1nc(NCc2ccc(F)cc2)c2cnn(C)c2n1	1%	72*	-31%	i	i	?
C=CC(C)(O)CC[C@@H]1[C@@]2(C)CCCC(C)(C)C2CC[C@@]1(C)O (stereo partly specified)	-9%	·	·	·	·	·
O=C(Cn1ncc2c1-c1ccccc1OC2)N1CCN(c2ccccc2F)CC1	-23%	92*	-25%	i	i	-27%
Cc1ccc(Cc2c(C)nc3c(-c4ccccc4)c(C)[nH]n3c2=O)cc1	-2%	-16	-42%	i	i	?
CCC1CCc2nc3sc(C(=O)Nc4cccc(C(F)(F)F)c4)c(N)c3cc2C1 (stereo unspecified)	-4%	21	-24%	10µM*	i	-24%
Cc1ccc(CNCc2c(C(=O)O)c(C)n(Cc3ccc(C)cc3)c2C)cc1	-13%	5	-15%	i	i	-16%
O=C(NCc1cccs1)c1cc2nc(-c3ccco3)cc(C(F)(F)Cl)n2n1	-6%	·	·	·	·	·
Cc1ccc(-c2nc3ccccc3[nH]2)cc1NC(=O)COc1ccccc1[N+](=O)[O-]	6%	79*	-36%	i	i	?
COc1cccc(OCc2cc(=O)n3c(-c4ccccc4)csc3n2)c1	0%	121*	?	i	?	11%
O=C1NC(=O)C(c2cn3c4c(cccc24)CCC3)C1c1c[nH]c2ccccc12 (stereo unspecified)	-7%	·	·	·	·	·
COc1cc(-c2cccc(O)c2)cc2c1OCO2	-6%	·	·	·	·	·
COc1cc(OC)cc(C(=O)Nc2ccc(Cl)c(-c3nc4ccc(N(C)C)cc4[nH]3)c2)c1	-7%	·	·	·	·	·
